In PubChem BioAssay AID1974 (The Scripps Research Institute Molecular Screening Center, 2009):
Where “and” joins values, the source holds several entries; their conditions need not be identical. Identical values can stand only once. The whole screen tested about 300,000 compounds, of which about 3,200 (1.1%) were called active. The sample as a whole holds a higher share of actives than the screen did. A number with no mark means an inactive call.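 How the source made its calls: active means inhibition above the campaign mean inhibition plus 3 SD (cut at about 35% in these data); inactive means the rest.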

Biological target: Glutathione S-transferase omega-1 (Homo sapiens) (UniProt P78417)
Assay: inhibitors of recombinant GSTO1, primary screen, counter-screen for RBBP9 inhibitor project, biochemical, fluorescence polarization (AID 1974);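 further: 0% = GSTO1-1 with DMSO and 100% = wells lacking GSTO1-1 enzyme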
Details: recombinant GSTO1, activity-based probe fluorescence polarization; at 5.96 µM; active compounds read high

Sequence of Glutathione S-transferase omega-1 (Homo sapiens) (P78417 whole entry, looked up): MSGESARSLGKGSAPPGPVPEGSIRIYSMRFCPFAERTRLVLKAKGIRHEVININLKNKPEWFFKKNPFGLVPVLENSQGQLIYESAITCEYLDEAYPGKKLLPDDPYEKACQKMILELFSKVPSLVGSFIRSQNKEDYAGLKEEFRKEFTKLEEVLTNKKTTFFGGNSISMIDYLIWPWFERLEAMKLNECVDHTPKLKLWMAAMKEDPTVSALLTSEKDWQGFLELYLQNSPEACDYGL

SMILES | inhibition
Cc1[nH][nH]c(=O)c1C(c1ccc2c(c1)OCO2)c1c(C)[nH][nH]c1=O | 17.4%
Cc1cccc(NS(=O)(=O)c2cc(Cl)ccc2Cl)n1 | -9.4%
O=C(c1ccncc1)N1CCN(S(=O)(=O)c2cc(C(F)(F)F)cc(C(F)(F)F)c2)CC1 | 2.8%
COC1(C2=NCCN2)COc2ccccc2O1 (stereo unspecified) | 10.3%
Cc1cc(C)cc(NC(=O)NCc2ccccn2)c1 | 0.33%
Cc1ccc(NC(=O)CN(C)C(=O)Cn2nnc(-c3ccccc3)n2)cc1 | 1.43%
COc1c(O)cc2oc(-c3ccc(O)c(O)c3)cc(=O)c2c1O | 37% (active)
CN1CCN(c2ccc(NC(=O)c3ccccc3)cc2)CC1 | 2.04%
C=CCOc1c(Br)cc(/C=N\n2nnnc2N)cc1OC | 0.64%
CC(C)N(C(=O)c1ccc(-c2ccccc2F)cc1)C(C)C | 0.63%
Cc1cc(C)c(S(=O)(=O)NCC(c2ccc3c(c2)OCO3)N2CCOCC2)c(C)c1 (stereo unspecified) | 3.98%
O=c1[nH]c(SCc2ccccc2)nnc1-c1ccccc1 | -7.41%
Cc1coc2c(O)cc3c(c12)OC1(N2CCCCC2)C(=O)NCCCC31 (stereo unspecified) | 74.4% (active)
CCCC(=O)N1c2ccccc2NC2=C(C(=O)CCC2)C1c1ccc(F)cc1 (stereo unspecified) | -0.62%
OCC[C@H]1C[C@H](O)[C@@H](O)[C@]2(Cc3ccccc3CO2)O1 | 2.49%
COC(=O)c1cccc(NC(=O)CN2CCC(NC(=O)c3cc(OC)c(OC)c(OC)c3)CC2)c1 | 48.5% (active)
COc1ccccc1N(C)S(=O)(=O)c1ccc(Cl)c(C(=O)Nc2ccncc2)c1 | 1.75%
COCC(=O)Nc1c(I)c(C(=O)NCC(O)CO)c(I)c(C(=O)N(C)CC(O)CO)c1I (stereo unspecified) | 3.24%
Cc1c(-c2cccc(Cl)c2)nc2ccccc2c1C(=O)OCC(=O)N(C)C1CCS(=O)(=O)C1 (stereo unspecified) | -6.81%

SMILES | inhibition
O=[N+]([O-])c1ccc(N/N=C2/CCCCC2c2ccccn2)c([N+](=O)[O-])c1 (stereo unspecified) | 27.8%
CCCCN(CCCC)CCC(O)c1cc2c(Cl)cc(Cl)cc2c2cc(C(F)(F)F)ccc12 (stereo unspecified) | 7.04%
CCN(CC(=O)Nc1c(F)cccc1F)C(=O)c1ccc(S(=O)(=O)N2CCCCC2)cc1 | 3.32%
Cc1ccc(N(Cc2cc3ccccc3[nH]c2=O)C(=O)c2cccs2)cc1 | 0.73%
O=C(NCC1CC1)c1onc(CSc2ccccc2)c1C(=O)NCC1CC1 | 4.37%
COc1cccc(NC(=O)CSc2nnc(-c3cccnc3)o2)c1 | -6.7%
O=c1[nH]c(/C=C/c2cccc(Br)c2)nc2ccccc12 | -7.5%
Oc1ccc(N=Nc2nccs2)c(O)c1 | 36.6% (active)
CC(C)Oc1ccc(C(CC(=O)N2CCOCC2)C(C)C)cc1 (stereo unspecified) | 10.3%
CN(C)CCN(C(=O)CN1C(=O)c2ccccc2C1=O)c1nc2cc3c(cc2s1)OCCO3 | 1.93%
Cc1onc(-c2c(F)cccc2Cl)c1C(=O)N(C)CC(=O)Nc1cccc(F)c1 | 6.99%
Cc1cc(Cl)c(S(=O)(=O)N(C)C)cc1OCC(N)=O | -3.27%
O=C(NCc1ccccn1)Nc1ccc(Cl)cc1 | -3.8%
CCOC(=O)c1ccccc1C(=O)N1CCOCCOCCOCC1 | 0.47%
O=C(OCC(=O)N1CCCC1=O)c1cc(S(=O)(=O)N2CCOCC2)ccc1Cl | 82% (active)
CC(C)c1ccc(S(=O)(=O)N2CCN(C(=O)CN3C(=O)NC(C)(c4ccccc4)C3=O)CC2)cc1 (stereo unspecified) | 4.89%
Cn1c(-c2ccc(C(F)(F)F)cc2)cc2onc(-c3ccccc3)c2c1=O | 4.73%
Oc1ccc(N=Cc2sc3ccccc3c2Cl)cc1 | 87.7% (active)
CCC(C)N(C(=O)COC(=O)c1nc(Cl)ccc1Cl)C1CCS(=O)(=O)C1 (stereo unspecified) | -3.44%

SMILES | inhibition
CC(OC(=O)CNC(=O)c1ccco1)C(=O)Nc1ccc(Cl)cn1 (stereo unspecified) | 1.63%
COC1=C(N2CCOCC2)C(=O)c2ccccc2C1=O | 57.8% (active)
CC/C(=N/Nc1ccccc1)c1cnnc(SC)n1 | 46.9% (active)
O=C(OCC1OC(Oc2ccc(O)cc2)C(O)C(O)C1O)c1ccccc1 (stereo unspecified) | -6.08%
C=CCNC(=O)c1ccccc1SCc1c(C)noc1C | 55.2% (active)
O=C(CSc1n[nH]c(-c2cccs2)n1)N1CCCCC1 | 0.4%
CC1C(=O)Nc2ccccc2N1C(=O)c1ccc(F)cc1F (stereo unspecified) | 52.8% (active)
CC1=CC(C)(C)Nc2ccc(OC(=O)C(Cc3ccccc3)N3C(=O)C4CCCCC4C3=O)cc21 (stereo unspecified) | 18.1%
Oc1cccc(/C=N/Nc2ccc(Cl)nn2)c1O | 73% (active)
CNC(C)C#Cc1ccc2sc3cc(OC)c(OC)cc3c(=O)c2c1 (stereo unspecified) | 0.59%
Cc1c(C)c2ccc(OCC(=O)N3CCC(C(=O)O)CC3)c(C)c2oc1=O | -1.66%
c1ccc(NCc2cccc3ccccc23)nc1 | -6.32%
O=C(O)Cc1csc(-c2cccc(Oc3ccccc3)c2)n1 | 2.72% and 8.12%
CCc1ccc(Nc2n[n+](-c3ccccc3)c(-c3cccc(Cl)c3Cl)s2)cc1 | 5.75%
C#CCOCCOCCOCCNc1nc(N2CCN(C(=O)CCCCCCCCCCNC(=O)[C@H]([C@@H](C)CC)n3cc(CCCCN=C(N)N)nn3)CC2)nc(N2CCN(C(=O)CCCCCCCCCCNC(=O)[C@H](CO)n3cc(CCCSC)nn3)CC2)n1 | 0.8%
CN(CC1CCCO1)S(=O)(=O)c1ccc(C(=O)Nc2ccc(F)cc2)cc1 (stereo unspecified) | 2.1%
CCOC(=O)c1c(-c2ccccc2)oc2cc(Br)c(O)c(C=O)c12 | 0.6%
CCN1CCN(c2ccc(S(=O)(=O)N3CCCCC3)cc2NC(=O)c2cccc(NC(C)=O)c2)CC1 | 0.88%
